Assay results from PubChem BioAssay (NCATS).
Results filed as inconclusive are left out. Calls of active or inactive are those of the source. The call rests on the fitted dose curve; in most records, active means well fitted cell-killing curve with a large enough effect; inconclusive means small, poorly fitted or top-dose-only effect; inactive means no such curve, though single readings can be large or run the other way.

assay: qHTS of pediatric cancer cell lines to identify multiple opportunities for drug repurposing: Primary screen for A673 cells (AID 1347092); details: A673 Ewing sarcoma viability, CellTiter-Glo ATP luminescence, 48 h; series mostly up to 46 µM; further: nearly all actives have a fitted effect of over 45% in size
Text: Drug repurposing or repositioning has been offered as a strategy for drug development in oncology programs. This approach has special potential for childhood cancers and other rare or orphan diseases, where the expected return on new drug development has been a disincentive to pharmaceuticals. […] In this project we exploit the poly-pharmacology of drugs to discover new indications via phenotypic screening of a panel of 19 well-characterized cell lines derived from solid tumors seen in children and adolescents. The goal is to identify approved drugs with previously unrecognized anticancer properties that has the potential to reveal new mechanisms and biological processes involved in carcinogenesis or drug resistance. We employed a titration-based paradigm (quantitative high-throughput screening or qHTS), where all compounds were tested at multiple concentrations for their effect on cell viability. Concentration-response curves (CRCs) were derived directly from the primary screen, and both potency and efficacy values were used to identify compounds with robust bioactivity profiles. We screened the NIH Chemical Genomics Center (NCGC) Pharmaceutical Collection (NPC) and Mechanism Interrogation Plate (MIPE) small molecule collections of approved and investigational compounds against these cell lines; and measured metabolically active cells after 48 hours of compound treatment as a proxy for cell viability. […] Assay Submitter: Nathalia J. Martinez, National Center for Advancing Translational Sciences, National Institutes of Health, Rockville, MD, USA; email: natalia.martinez@nih.gov. Shen, M et al. Quantitative high-throughput phenotypic screening of pediatric cancer cell lines identifies multiple opportunities for drug repurposing. Oncotarget 2017 Dec 19;9(4):4758-4772. PMID 29435139.
The cells were obtained from University of North Carolina (UNC), Pediatric Preclinical Testing Program (PPT), and Coriell Institute (CI). qHTS cell viability assay: Cells were assayed in growth media at a density of 500-1,000 cells/well. Five microliters of cells were dispensed into 1,536-well, white, solid-bottom, TC-treated plates (Greiner Bio One) using a multidrop dispenser and incubated at 37 degrees C, 5% CO2, under a humidified atmosphere for 5 hours. Twenty-three nanoliters of compounds and controls (neutral control DMSO or positive control bortezomib at final concentration of 2.3 uM) were subsequently transferred by Kalypsys pintool. For primary screens, the MIPE collection was tested at 11-point dilutions (final concentrations range from 0.78 nM to 46 µM) and the NPC collection at 8-point dilutions (final concentrations range from 0.59 nM to 46 µM). Compounds tested in follow-up screens were assayed at 11-point dilutions. Cells were incubated for 48 hours, followed by addition of 3 uL of CellTiter-Glo (Promega). After a 15min incubation at room temperature, samples were analyzed for luminescence intensity using a ViewLux High-throughput CCD imager equipped with clear filters.
On the % scale 0 is the no-effect control and ±100 the full control effect; potency means the concentration at half of the fitted maximal effect.

Row | Compound | Potency | activity change, negative = cytotoxic
1 | COc1cc(N2CCN(C)CC2)ccc1Nc1nc(N)c(C(=O)c2c(Cl)cccc2Cl)s1 | 18.7 µM (active) | 
2 | CN(C)CCOc1ccc(-c2nc(-c3ccc4c(c3)CCC4=NO)c(-c3ccncc3)[nH]2)cc1 | 18.7 µM (active) | 
3 | Cc1cc(C(C)Nc2ccccc2)c2nc(N3CCOCC3)cc(=O)n2c1 (stereo not given) | 0.935 µM (active) | 
4 | CC(C)Oc1cc(Nc2nc(N[C@@H](C)c3ccc(F)cn3)ncc2Cl)[nH]n1 | 9.35 µM (active) | 
5 | N#CC(c1ccc(Cl)cc1)c1c(Cl)cc(-n2ncc(=O)[nH]c2=O)cc1Cl (stereo not given) | 11.8 µM (active) | 
6 | CC(=O)O[C@]1(C(C)=O)CC[C@H]2[C@@H]3C=C(Cl)C4=CC(=O)[C@@H]5C[C@H]5[C@]4(C)[C@@H]3CC[C@@]21C | 0.469 µM (active) | 
7 | CN(C)CC[C@H](CSc1ccccc1)Nc1ccc(S(=O)(=O)NC(=O)c2ccc(N3CCN(Cc4ccccc4-c4ccc(Cl)cc4)CC3)cc2)cc1[N+](=O)[O-] | 3.72 µM (active) | 
8 | CC[C@H](CC#N)OC(=O)N[C@@H](C)c1cccc(NC(=O)Nc2ccc(-c3cnco3)c(OC)c2)c1 | 0.743 µM (active) | 
9 | O=C(O)c1nc(=O)[nH]c(=O)[nH]1 | inactive | 
10 | CCNC(=O)c1noc(-c2cc(C(C)C)c(O)cc2O)c1-c1ccc(CN2CCOCC2)cc1 | 0.148 µM (active) | 
11 | COc1ccc(CCC(=O)Nc2nc3ccc(Cl)cc3s2)cc1OC | 18.7 µM (active) | 
12 | CC(C)[C@H](O)C(=O)N[C@@H](C)C(=O)N[C@@H]1C(=O)N(C)CCc2ccccc21 | 23.5 µM (active) | 
13 | CCc1cc(-c2n[nH]c(C)c2-c2ccc3c(c2)OCCO3)c(O)cc1O | 7.43 µM (active) | 
14 | C[C@]12CC[C@@H]3c4ccc(O)cc4CC[C@H]3[C@H]1[C@@H](O)[C@@H](O)[C@H]2O | 14.8 µM (active) | 
15 | CCCCN(CCCC)CC(O)c1cc(Cl)cc2c1-c1ccc(Cl)cc1C2=Cc1ccc(Cl)cc1 (stereo not given) | inactive | 
16 | CCc1cccc(CC)c1NC(=O)N1Cc2[nH]nc(NC(=O)c3ccc(N4CCN(C)CC4)cc3)c2C1 | 14.8 µM (active) | 
17 | CC1(C)[C@H]2CC[C@]3(C)[C@@H](C(=O)C=C4[C@@H]5C[C@@](C)(C(=O)O)CC[C@]5(C)CC[C@]43C)[C@@]2(C)CC[C@@H]1O | inactive | 
18 | CN[C@H]1[C@@H](O[C@@H]2[C@H](O[C@@H]3[C@@H](O)[C@@H](O)[C@@H](N=C(N)N)[C@@H](O)[C@@H]3N=C(N)N)O[C@H](C)[C@@]2(O)C=O)O[C@@H](CO)[C@@H](O)[C@H]1O |  | -1.15% [at 9.22 µM] (inactive)
19 | CC(C)(F)C[C@H](N[C@@H](c1ccc(-c2ccc(S(C)(=O)=O)cc2)cc1)C(F)(F)F)C(=O)NC1(C#N)CC1 | inactive | 
20 | CC1C(=O)OC2C(O)C34C5CC(C(C)(C)C)C36C(OC(=O)C6O)OC4(C(=O)O5)C12O (stereo not given) | 18.7 µM (active) | 

Row | Compound | Potency | activity change, negative = cytotoxic
21 | Cc1ccc(S(=O)(=O)OCC(=O)Nc2ccc(C(=O)O)c(O)c2)cc1 | 14.8 µM (active) | 
22 | CCN1CCC(n2cc(CNc3cc(Cl)c4ncc(C#N)c(Nc5ccc(F)c(Cl)c5)c4c3)nn2)CC1 | 14.8 µM (active) | 
23 | NC(=O)c1ncn([C@@H]2O[C@H](CO)[C@@H](O)[C@@H]2O)n1 | inactive | 
24 | CCOC(=O)[C@H]1O[C@H]1C(=O)N[C@@H](CC(C)C)C(=O)NCCC(C)C | 18.7 µM (active) | 
25 | COc1nccc(-c2c(-c3ccc(F)cc3)ncn2C2CCC(O)CC2)n1 (stereo not given) | inactive | 
26 | CC1=C(CC(=O)O)c2cc(F)ccc2C1=Cc1ccc(S(C)=O)cc1 (stereo not given) | 1.48 µM (active) | 
27 | CO[C@H]1/C=C\O[C@@]2(C)Oc3c(C)c(O)c4c(O)c(c5c(nc6cc(C)ccn65)c4c3C2=O)NC(=O)C(C)=CC=C[C@H](C)[C@H](O)[C@@H](C)[C@@H](O)[C@@H](C)[C@H](OC(C)=O)[C@H]1C | inactive | 
28 | CC(C)(C)c1[nH]cnc1C=c1[nH]c(=O)c(=Cc2ccccc2)[nH]c1=O | 0.001 µM (active) | 
29 | COc1ccc(-c2cc3nccn3c(Nc3ncccc3C(N)=O)n2)cc1OC | 1.48 µM (active) | 
30 | CC(=O)N1CCN(c2ccc(OCc3nn(C)c(C)c3-c3cccc4c(CCCOc5cc(C)c(Cl)c(C)c5)c(C(=O)O)n(Cc5cccnc5)c34)cc2)CC1 | 14.8 µM (active) | 
31 | CCCCC[C@H](O)C=C[C@H]1[C@H](O)CC(=O)[C@H]1CC=CCCCC(=O)O | inactive | 
32 | CCN1CCN(c2ccc(Nc3cc(N(C)C(=O)Nc4c(Cl)c(OC)cc(OC)c4Cl)ncn3)cc2)CC1 | inactive | 
33 | CCC[C@H](Nc1nc(-c2ccc(NC(=O)NCC)c(OC)c2)ncc1C)c1cccnc1 | 0.0187 µM (active) | 
34 | O=C(Nc1cccc(Cl)c1)Nc1ncc(CCNc2ncnc3ccsc23)s1 | 14.8 µM (active) | 
35 | C[C@H]1[C@H](O)O[C@@H]2O[C@@]3(C)CC[C@@H]4[C@H](C)CC[C@@H]1[C@@]24OO3 | 7.43 µM (active) | 
36 | Clc1ccc(COC(Cn2ccnc2)c2ccc(Cl)cc2Cl)c(Cl)c1 (stereo not given) | 23.5 µM (active) | 
37 | COc1cc(Cl)cn2c(-c3cccc(NC4CNC4)n3)cnc12 | 4.69 µM (active) | 
38 | CCC(=O)OCC(=O)[C@@]1(OC(=O)CC)[C@@H](C)C[C@@H]2[C@H]3CCC4=CC(=O)C=C[C@]4(C)[C@@]3(F)[C@@H](O)C[C@@]21C | 1.87 µM (active) | 
39 | O=C(Nc1ccccc1)Nc1ccc(-c2ccc(C(=O)[C@H]3CCC[C@H]3C(=O)O)cc2)cc1 | 11.8 µM (active) | 
40 | CC[C@H](C)C(=O)O[C@H]1C[C@H](O)C=C2C=C[C@H](C)[C@H](CC[C@@H](O)C[C@@H](O)CC(=O)O)[C@H]21 | inactive | 
